Measured values as given in PubChem BioAssay (NCI).
The panel holds about 79,000 compounds, 15% with a hit somewhere; the sample as a whole holds those more often. Values without a mark were called inactive. The source made the active and inactive calls. Cut-off read from the data, not from the text of the source: active = growth inhibition above about 70%; inactive = the rest.

Legend:
[1] = NCI Yeast Anticancer Drug Screen. Data for the rad50 strain (AID 155);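 note: 0% = growth of vehicle-only cultures of the same strain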; details: S. cerevisiae rad50 strain growth inhibition, active compounds read high
Method in brief: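 Vehicle-treated cultures provide the reference for the growth inhibition reported for compound-exposed, repair-deficient yeast.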

[2] = NCI Yeast Anticancer Drug Screen. Data for the mec2-1 strain (AID 157); details: S. cerevisiae mec2-1 strain, active compounds read high
Method in brief: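 Yeast mec2-1 mutant treated with compound. Readout: growth inhibition vs vehicle controls.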

[3] = NCI Yeast Anticancer Drug Screen. Data for the sgs1 mgt1 strain (AID 161);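 note: 0% = growth of cultures given vehicle only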; details: S. cerevisiae sgs1 mgt1 strain, active compounds read high
Method in brief: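 Test agents were incubated with a DNA-repair-mutant yeast strain. Growth was then read and compared against vehicle-treated controls.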

[4] = NCI Yeast Anticancer Drug Screen. Data for the cln2 rad14 strain (AID 165);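 note: 0% = growth equal to vehicle treated cultures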; details: S. cerevisiae cln2 rad14 strain, active compounds read high
Method in brief: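 cln2 rad14 yeast strain; compound exposure; growth inhibition read vs vehicle controls.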

[5] = NCI Yeast Anticancer Drug Screen. Data for the bub3 strain (AID 167); details: S. cerevisiae bub3 mutant strain, active compounds read high
Method in brief: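 Mutant yeast screening strain plus compound; vehicle-treated cultures serve as the 0% inhibition reference.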

[6] = NCI Yeast Anticancer Drug Screen. Data for the mlh1 rad18 strain (AID 175); details: S. cerevisiae mlh1 rad18 strain growth inhibition, active compounds read high
Method in brief: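 Yeast w/ defined DNA-repair lesions; compound exposure; growth vs vehicle controls → % inhibition.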

[7] = at 5.0 µM (retest, dose inferred, filed as 0.5)
[8] = at 50.0 µM (retest, dose inferred, filed as 5.0)

SMILES | growth inhibition [1, 7] | growth inhibition [1, 8] | growth inhibition ([1]; at 50.0 µM) | growth inhibition [2, 7] | growth inhibition [2, 8] | growth inhibition ([2]; at 50.0 µM) | growth inhibition [3, 7] | growth inhibition [3, 8] | growth inhibition ([3]; at 50.0 µM) | growth inhibition [4, 7] | growth inhibition [4, 8] | growth inhibition ([4]; at 50.0 µM) | growth inhibition [5, 7] | growth inhibition [5, 8] | growth inhibition ([5]; at 50.0 µM) | growth inhibition [6, 7] | growth inhibition [6, 8] | growth inhibition ([6]; at 50.0 µM)
Oc1ccccc1C1N(Cc2ccc(Cl)cc2)CCN1Cc1ccc(Cl)cc1 | 7% | 57% | 18.2% | 7% | 58% | 17.6% | 20% | 93% (active) | 46.5% | 14% | 58% | 62.6% | 22% | 81% (active) | 16.4% | 22% | 70% (active) | 18.4%
Cc1ccc(N2C(=O)CCSC2=S)cc1C | -1% | 87% (active) | 97.2% (active) | 0% | 35% | 80.5% (active) | 4% | 96% (active) | 98.3% (active) | -2% | 32% | 38.9% | -5% | 77% (active) | 68.7% | -2% | 98% (active) | 95.4% (active)
O=C(Nc1cccc(C(F)(F)F)c1)O/N=C(/Cl)CCl | 3% | 100% (active) | 88.5% (active) | -19% | 100% (active) | 91.7% (active) | -51% | 99% (active) | 84.7% (active) | -8% | 100% (active) | 90.5% (active) | -38% | 100% (active) | 88.8% (active) | -9% | 100% (active) | 84.2% (active)
CCCCCCCCCC(=O)CC(=O)c1c(O)cccc1O | 33% | 83% (active) | 86% (active) | 20% | 92% (active) | 90.3% (active) | 52% | 96% (active) | 90.5% (active) | 22% | 83% (active) | 88.9% (active) | 42% | 94% (active) | 87.3% (active) | 40% | 95% (active) | 86.2% (active)
O=C1/C(=C/c2ccc(F)cc2)CNC/C1=C\c1ccc(F)cc1 | 12% | 44% | 79.2% (active) | 5% | 36% | 84.8% (active) | -2% | 31% | 79.2% (active) | 35% | 43% | 70.6% (active) | -11% | 37% | 79.8% (active) | 16% | 53% | 85.5% (active)
CCCCN1C(=O)C(=O)N(c2ccccc2)C1=O | -6% | 5% | 18.2% | -7% | 12% | 32.9% | -14% | 1% | 8.65% | -29% | -17% | 73.8% (active) | -21% | 11% | 1.55% | -5% | 15% | 16.9%
CCCCCCCCc1ccc2c3ccccc3c3ccccc3c2c1 | -9% | -12% | 76.8% (active) | -19% | -5% | 60.4% | -19% | -3% | 65.8% | -1% | -12% | 3.05% | -1% | -10% | 8.65% | 23% | 6% | 58.9%
CCCCCCCCCCCCCCCCCCOS(=O)(=O)O (tested in a mixture with another compound) | 1% | 63% | 56.4% | -35% | 76% (active) | 56.6% | -12% | 60% | 68.7% | -30% | 49% | 42.5% | -31% | 77% (active) | 67.5% | -27% | 80% (active) | 57.5%
COC1OC(CN=[N+]=[N-])C(OC(=O)c2ccccc2)C(OC(C)=O)C1OC(C)=O (centres undefined) | -3% | -3% | 7.35% | -24% | 23% | 9.8% | -192% | -1% | 18.1% | 2% | -2% | 0% | 61% | 73% (active) | 80% (active) | 13% | 13% | 18.2%
O=C(O)c1ccc2ccccc2c1C(=O)c1cccc2ccccc12 | 12% | 12% | 86.8% (active) | 1% | 8% | 83.5% (active) | 0% | 21% | 90.4% (active) | 7% | 9% | 92.1% (active) | 0% | 3% | 83.2% (active) | -5% | 15% | 92.2% (active)
CN(C)C(=S)/N=c1\ssc(=S)n1C | 2% | 0% | 86.7% (active) | 2% | 4% | 27.4% | 2% | -1% | 90.7% (active) | 1% | 4% | 72.1% (active) | -1% | -1% | 87.8% (active) | 0% | 6% | 84.8% (active)
CCOC(=O)C(/C=N\C(=S)Nc1ccc(Cl)c(Cl)c1)=C(/O)c1ccccc1 | 2% | 58% | 83.3% (active) | -3% | 45% | 69% | 11% | 38% | 75.5% (active) | -8% | 45% | 78.6% (active) | 12% | 35% | 78.4% (active) | -9% | 49% | 81.2% (active)
Nc1ccc(CSc2ccc(Cl)cc2)cc1Cl | -3% | 99% (active) | 37% | -5% | 99% (active) | 3.9% | -6% | 98% (active) | 40.9% | -16% | 99% (active) | -24.7% | 32% | 99% (active) | 4.35% | 1% | 99% (active) | 13.7%
O=C1/C(=C/c2ccc3c(c2)OCO3)Sc2scc(-c3ccc(O)c(O)c3)[n+]21 | 25% | 98% (active) | 83.8% (active) | 33% | 99% (active) | 88.3% (active) | 67% | 98% (active) | 91% (active) | 26% | 98% (active) | 89.4% (active) | 97% (active) | 98% (active) | 88.5% (active) | 27% | 99% (active) | 90.8% (active)
Cc1ccc(C)c2[nH]c(-c3ccccc3)cc12 | -1% | 99% (active) | 99.3% (active) | -37% | 99% (active) | 99.2% (active) | 0% | 99% (active) | 99.3% (active) | 0% | 99% (active) | 99.1% (active) | -5% | 99% (active) | 99.2% (active) | -1% | 99% (active) | 99.2% (active)
C[N+](C)(C)CCN(Cc1cccs1)c1ccccn1 | -2% | -9% | 20.2% | 8% | -16% | 29.9% | 2% | -20% | -37.8% | -27% | -111% | 72.2% (active) | -4% | -10% | -4.2% | -3% | -13% | -2.15%
O=C1CN(/N=C\c2ccc([N+](=O)[O-])o2)C(=O)N1 | 11% | 48% | 56.5% | 4% | 29% | 15.2% | 2% | 39% | 41% | -5% | 18% | -8.35% | 3% | 26% | 27.5% | 19% | 65% | 69.8%
CCN(CC)c1ccc(N=C2C=C(C(=O)Nc3cccc(Cl)c3)C(=O)c3ccccc32)c(C)c1 | -1% | -12% | -17.9% | 8% | 32% | -7% | -30% | -23% | -9.25% | -4% | -7% | 38.4% | 0% | -12% | -4.35% | -34% | -43% | -27.2%
